In the supplement of paper PMC13380429:

Test system: Vero E6 infected with SARS-CoV-2
Assay: inhibition of SARS-CoV-2 cytopathic effect; higher = more antiviral protection, active = above 15
Details: 833.33 nM; 48 h

Row | SMILES | inhibition of SARS-CoV-2 cytopathic effect
1 | NC(=O)Nc1sc(-c2ccc(F)cc2)cc1C(N)=O | -3.05% (inactive)
2 | CC1(C)C[C@@H]1C(=O)N/C(=C\CCCCSC[C@H](N)C(=O)O)C(=O)O [Cilastatin Sodium] | -0.19% (inactive)
3 | O=C(Nc1cccc(Cl)c1)Nc1ncc(CCNc2ncnc3ccsc23)s1 | -0.89% (inactive)
4 | CCc1nn(CCCN2CCN(c3cccc(Cl)c3)CC2)c(=O)n1CCOc1ccccc1 [nefazodone] | 0.6% (inactive)

Same assay, conditions: 10000 nM; 48 h

Row | SMILES | inhibition of SARS-CoV-2 cytopathic effect
5 | O=C(O)c1ccc(/C=C2\SC(=S)N(c3cccc(C(F)(F)F)c3)C2=O)cc1 | -0.46% (inactive)
6 | Cc1ccccc1/N=N/c1ccc(/N=N/c2c(O)ccc3ccccc23)c(C)c1 [sudan-IV] | -2.29% (inactive)
7 | C[C@H]1COc2c(C3(N)CC3)c(F)cc3c(=O)c(C(=O)O)cn1c23 [pazufloxacin] | -3.15% (inactive)
8 | O=C(c1cccc(Br)c1)N1CCC(N2CCCC2)CC1 | -0.32% (inactive)
9 | CC[C@@H](C)Nc1cc(C(=O)N[C@H]2C[C@H]3CC[C@@H](C2)N3c2ccc(C(=O)C3CC3)cn2)c(C)cc1C(N)=O | 1.28% (inactive)
10 | COc1ccc(CCNCc2ccc(OCc3ccc(Cl)nc3)c(OC)c2)cc1OC | -2.68% (inactive)
11 | CC(=O)NNC(=O)N1Cc2ccccc2Oc2ccc(Cl)cc21 | -2.14% (inactive)
12 | CN1CCC(=C2c3ccccc3C=Cc3ccccc32)CC1 [cyproheptadine] | -4.89% (inactive)
13 | CCCn1c(=O)c2[nH]c(-c3cnn(Cc4cccc(C(F)(F)F)c4)c3)nc2n(CC)c1=O | 0.11% (inactive)
14 | Cc1nc(Nc2ncc(C(=O)Nc3c(C)cccc3Cl)s2)cc(N2CCN(CCO)CC2)n1 [dasatinib] | -11.6% (inactive)
15 | Cc1cc(N2CCOCC2)ccc1Nc1nc(NC2CCCCC2)c2nc[nH]c2n1 | 0.7% (inactive)
16 | Clc1ccc(-c2nc3sccn3c2/C=N/OCc2ccc(Cl)c(Cl)c2)cc1 | 0.21% (inactive)
17 | CCCn1c(=O)c2nc(-c3ccccc3)[nH]c2n(CCC)c1=O [1,3-dipropyl-8-phenylxanthine] | -1.61% (inactive)
18 | CCOc1ccccc1C(=O)O [2-ethoxybenzoic-acid] | -0.66% (inactive)
19 | Cc1cc(C)c(S(=O)(=O)n2cc(C)cc2C)c(C)c1 | -1.17% (inactive)
20 | CCCCn1c(=O)c2[nH]c(C34CC5CC(CC3C5)C4)nc2n(CCCO)c1=O | -2.7% (inactive)
21 | Cc1cccc(NC(=O)c2ccc(C(F)(F)F)cc2C(=O)O)n1 | 2.54% (inactive)
22 | COc1ccc(C(=O)N2CCCc3cc(C4=NNC(=O)SC4C)ccc32)cc1OC (centres undefined) | 4.36% (inactive)
23 | O=C(/C=C/c1ccc2ccc(C(F)(F)F)cc2n1)c1ccncc1 | 5.19% (inactive)
24 | CC(C)=CCC/C(C)=C/CC/C(C)=C/CSc1ccccc1C(=O)O [salirasib] | 0.01% (inactive)

Row | SMILES | inhibition of SARS-CoV-2 cytopathic effect
25 | N=C1NC(=O)/C(=C/c2ccc(O)cc2)S1 [mirin] | 1.33% (inactive)
26 | Clc1ccc(C(Cn2ccnc2)OCc2ccsc2Cl)c(Cl)c1 (centres undefined) [tioconazole] | -5.16% (inactive)
27 | Cc1cnc(Nc2ccc(OCCN3CCCC3)cc2)nc1Nc1cccc(S(=O)(=O)NC(C)(C)C)c1 [fedratinib] | -18.4% (inactive)
28 | O=C(O)CC/C=C\C[C@@H]1CO[C@H](c2ccccc2Cl)O[C@@H]1c1ccccc1O (racemic) | -2.08% (inactive)
29 | COc1cc(OC)c(/C=C2/C(=O)Nc3ccccc32)c(OC)c1 | -1.88% (inactive)
30 | Nc1ncnc2c1nc(Br)n2[C@@H]1O[C@@H]2COP(=O)(O)O[C@H]2[C@H]1O [8-bromo-cAMP] | -0.37% (inactive)
31 | CN[C@@H](C)CCC=C(C)C [isometheptene-mucate] | -0.16% (inactive)
32 | CC1(C)S[C@@H]2[C@H](NC(=O)C(C(=O)O)c3ccccc3)C(=O)N2[C@H]1C(=O)O (some centres undefined) [carbenicillin] | 0.1% (inactive)
33 | NCC1(CC(=O)O)CCCCC1 [gabapentin] | 2.27% (inactive)
34 | S=P(N1CC1)(N1CC1)N1CC1 [thiotepa] | 2.21% (inactive)
35 | COc1cc([C@@H]2c3cc4c(cc3[C@@H](O[C@@H]3O[C@@H]5CO[C@@H](C)O[C@H]5[C@H](O)[C@H]3O)[C@H]3COC(=O)[C@H]23)OCO4)cc(OC)c1O [etoposide] | 4.17% (inactive)
36 | CCN(CC)Cc1nccn1-c1ccc([N+](=O)[O-])cc1C(=O)c1ccccc1Cl [nizofenone] | 1.83% (inactive)
37 | O=c1[nH]c(=O)n([C@H]2C[C@H](O)[C@@H](CO)O2)cc1Br [broxuridine] | 0.04% (inactive)
38 | NCCc1cc[nH]n1 [betazole] | 0.97% (inactive)
39 | COc1ncc2cc(C(=O)Nc3cc(C(=O)NCc4cccc(Cl)c4)ccc3Cl)c(=O)[nH]c2n1 | 2.62% (inactive)
40 | c1ccc2c(c1)CN1CCCC1=N2 [desoxypeganine] | -1.54% (inactive)
41 | NC(=O)Nc1sc(-c2ccc(F)cc2)cc1C(N)=O | -0.22% (inactive)
42 | CC1(C)C[C@@H]1C(=O)N/C(=C\CCCCSC[C@H](N)C(=O)O)C(=O)O [Cilastatin Sodium] | -0.52% (inactive)
43 | O=C(Nc1cccc(Cl)c1)Nc1ncc(CCNc2ncnc3ccsc23)s1 | -1.37% (inactive)
44 | CCc1nn(CCCN2CCN(c3cccc(Cl)c3)CC2)c(=O)n1CCOc1ccccc1 [nefazodone] | -2.21% (inactive)
